Structures are written as SMILES. Records with an inconclusive call do not appear. A call without a number means that no potency is given here. Values without a mark were called inactive. Active and inactive are the calls of the source. The call rests on the fitted dose curve; in most records, active means well fitted cell-killing curve with a large enough effect in the repeat runs; inconclusive means weak or mixed curves, or effect the other way; inactive means no such curve, though single readings can be large or run the other way.
Potency means the concentration at half of the fitted maximal effect.

The nature of the test: qHTS assay to identify small molecule agonists of the RXR signaling pathway - cell viability counter screen (AID 1159529). Further: nearly all actives have a fitted effect of over 50% in size. The settings on record: RXR-alpha-bla HEK293T viability, CellTiter-Glo, 16 h; series mostly up to 76.8 µM. The source says:
National Center for Advancing Translational Sciences [NCATS]
NIH Chemical Genomics Center [NCGC]
U.S. Environmental Protection Agency [EPA]
National Institutes of Environmental Health Sciences [NIEHS]
National Toxicology Program [NTP]
U.S. Food and Drug Administration [FDA]
The Retinoid X receptor (RXR), a nuclear hormone receptor expressed in liver, spleen, placenta, epidermis, central nervous system. These receptors are able to form homo and heterodimers with other nuclear receptors and due to this heterodimerizing ability, RXR functions as master regulators producing diverse physiological effects. Three subtypes of RXR exist; alpha, beta and gamma. Retinoid X receptor alpha (RXR-alpha) has potential roles in metabolic signaling pathways, skin alopecia, dermal cysts, cardiac development, insulin sensitization etc. Therefore screening environmental chemicals on RXR-alpha signaling can be used for the studies focused on such therapeutic applications. For quantification of RXR-alpha ligands signaling, GeneBLAzer RXR alpha-UAS-bla HEK 293T (Life Technologies, Carlsbad, CA) cells containing a beta-lactamase reporter-gene under control of Retinoid X receptor-alpha response element were used to screen Tox21 10K library. The cytotoxicity of the Tox21 compound library against the RXR-alpha HEK 293T cell line was tested in parallel by measuring cell viability using CellTiter-Glo assay (Promega Corporation, Madison, WI) in the same wells.
Tox21 Assay Protocol Summary:
RXR-alpha HEK 293T cells were dispensed at 2,000 cells/6 uL of assay medium containing 2% charcoal-stripped FBS using a Multidrop Combi (ThermoFisher Scientific, Waltham, MA) dispenser. The assay was performed in black wall/clear-bottom 1536-well plates (Greiner Bio-One North America Inc. Monroe, NC). Tetraoctyl ammonium bromide was used as a positive control in the cytotoxicity screen. After the assay plates were incubated at 37 C and 5% CO2 for 5 hr, 23 nL of compounds dissolved in DMSO, positive control or DMSO only were transferred to the assay plate by a Pintool station (Kalypsys, San Diego, CA). The assay plates were incubated at 37 C and 5% CO2 for 16 hr. One uL of LiveBLAzer B/G FRET substrate (Life Technologies) was added using a Flying Reagent Dispenser (FRD) (Aurora Discovery, San Diego, CA) and the plates were incubated at room temperature for 2 hr. Fluorescence intensity (405 nm excitation, 460/530 nm emission) was measured using an Envision plate reader (PerkinElmer, Shelton, CT). For cytotoxicity, 4 uL/well of CellTiter-Glo reagent was added into the assay plates using an FRD. After 30 min incubation at room temperature, the luminescence intensity was measured using a ViewLux plate reader (PerkinElmer).
Background: qHTS replaces the single test concentration by a dilution series.
Consider `CC12CC3CC(C)(C1)CC(N)(C3)C2`, for which the Potency result was “inactive”.

Consider `COC(=O)c1sccc1S(N)(=O)=O`, for which the Potency entry was “inactive”. Consider `COc1cc(S(=O)(=O)Nc2ccccc2)c(OC)cc1N`, for which the Potency result is “inactive”. On the same count and under the same terms, for `COC(=O)C1=C(C)NC(C)=C(C(=O)OC(C)(C)CN(C)CCC(c2ccccc2)c2ccccc2)C1c1cccc([N+](=O)[O-])c1` (stereo not given) the value was “inactive”; for `CCCCC[C@H](O)/C=C/[C@H]1[C@H](O)CC(=O)[C@@H]1C/C=C\CCCC(=O)O`, “inactive”; for `COc1ccc(CCN(C)CCCN2CCc3cc(OC)c(OC)cc3CC2=O)cc1OC`, “inactive”. The same measure, in the same setting: under `CC(C)c1ccc(C(=O)N=C(N)N)cc1S(C)(=O)=O` stands “inactive”; under `CC(C)(O)CCc1ccccc1`, “inactive”. The same measure, in the same setting: under `Oc1ccc2c(c1)Cc1ccccc1-2` stands “inactive”; under `NC(=O)CCCCC(N)=O`, “inactive”. Turning to `CC1CCCO1` (stereo not given), the Potency entry is “inactive”.

In the case of `BrC(Br)C(Br)Br`, the Potency entry is “inactive”. The same measure, in the same setting: for `CC(C)COC(=O)COc1cc(Cl)c(Cl)cc1Cl` the value was “inactive”; for `C=Cc1ccc(OC(C)=O)cc1`, “inactive”. As for `CCCCCCC(CO)CCCC` (stereo not given), the Potency entry was “inactive”. As to `Cc1cc([N+](=O)[O-])ccc1N`, the Potency result was “inactive”.

Turning to `CCN(CC)CCOC(=O)C(c1ccccc1)c1ccccc1`, the Potency result is “inactive”.

As to `O=C(O)CO`, the Potency result is “inactive”. Still for that read-out and setting: for `O=C(O)c1cccc(Oc2ccccc2)c1` the value was “inactive”; for `CC(=O)c1ccc[nH]1`, “inactive”. On the same count and under the same terms, for `CN1CCCN(C(c2ccccc2)c2ccc(Cl)cc2)CC1` (stereo not given) the value was 7.56 µM (active). With `CCCCCCCCCCCSCC(=O)O`, the Potency is 19.5 µM (active). Still for that read-out and setting: for `CCNc1nc(N)nc(Cl)n1` the value was “inactive”. The same measure, in the same setting: under `O=C(NC(Cc1cc(=O)[nH]c2ccccc12)C(=O)O)c1ccc(Cl)cc1` (stereo not given) stands “inactive”. Turning to `Cc1ccccc1S(N)(=O)=O`, the Potency entry was “inactive”. Still for that read-out and setting: for `O=C(O)CCS` the value was “inactive”; for `CCC(=O)OCc1ccc(OC)cc1`, “inactive”. For the molecule `CCC(Cl)CC(Cl)C(Cl)C(Cl)C(Cl)C(C)Cl` (stereo not given), the activity change, negative = cytotoxicity is -9.76% [at 15.8 µM]. As to `O=C(O)CN1C(=O)c2cccc3cccc(c23)C1=O`, the Potency entry was “inactive”. On the same count and under the same terms, for `CCCCCc1ccco1` the value was “inactive”; for `CC(=O)N[C@@H](Cc1ccc(O)cc1)C(=O)O`, “inactive”; for `CC(=O)C(=O)CC(C)C`, “inactive”. Still for that read-out and setting: for `CC(=O)OC(C)C[N+](C)(C)C` (stereo not given) the value was “inactive”; for `c1ccc(CNc2ncnc3c2ncn3C2CCCCO2)cc1` (stereo not given), “inactive”. On the same count and under the same terms, under `CC(CN(CCN(CC(C)OCCO)CC(C)OCCO)CC(C)OCCO)OCCO` (stereo not given) stands “inactive”; under `CC[C@@H](CO)NCCN[C@@H](CC)CO`, “inactive”. As to `COc1ccc(-c2cc(=S)ss2)cc1`, the Potency result is “inactive”. Same read-out and setting: under `Nc1nc(-c2ccc([N+](=O)[O-])cc2)cs1` stands “inactive”; under `CCCCCCC(O)CCOC(C)=O` (stereo not given), “inactive”; under `CC1C(C)(C)C2=C(C(=O)CCC2)C1(C)C` (stereo not given), “inactive”.

The record behind these values is PubChem BioAssay (Tox21).
